Experimental data as given in PubChem BioAssay (NCI).
The panel holds about 83,000 compounds, 20% with a hit somewhere; the sample as a whole holds those more often.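 Activity criterion: percent growth below 10, measured after cells in 96-well plates were exposed to a single compound concentration for 48 hours.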 Unmarked numbers belong to inactive results. The source made the active and inactive calls.

Experiments:
Experiment in all cases: NCI-60 one-dose screen, 48 h (100 = growth as untreated, 0 = no growth, -100 = all killed)
Details in all cases: 10 µM unless noted
[1] = tested on: DU-145 prostate
[2] = tested on: K-562 leukemia
[3] = tested on: MALME-3M melanoma
[4] = tested on: MDA-MB-231 breast
[5] = tested on: RXF 393 renal
[6] = tested on: SF-268 CNS
[7] = tested on: SF-295 CNS
[8] = tested on: SF-539 CNS
[9] = tested on: UACC-257 melanoma
[10] = tested on: M14 melanoma

Compound	growth [1]	growth [2]	growth [3]	growth [4]	growth [5]	growth [6]	growth [7]	growth [8]	growth [9]	growth [10]
CCc1cccc(Sc2cc(C(=O)N3Cc4ccc(OCCN(C)C)cc4C3)ccc2O)c1	38.9%	22%	57.3%	80%	72.2%	63.8%	78.4%	89%	63.3%	78.1%
COc1ccc(-c2oc(=O)ccc2-c2cc(OC)c(OC)c(OC)c2)cc1O	6.81% (active)	-9.26% (active)	37.8%	38.6%	-38.7% (active)	24.9%	-17.8% (active)	-13.7% (active)	47.3%	-62.5% (active)
CCCCCCCCCCCCCCCCCCOc1ccccc1CC(=O)NCC[N+]1(C)CCOCC1	65.5%	15.7%	58.9%	54.1%	-39.4% (active)	41.5%	62.8%	54.5%	99.4%	69.6%
CCOC(=O)CSc1nc2sc3c(c2c(=O)n1-c1ccc([N+](=O)[O-])cc1)CCCCC3	63.5%	75.2%	77.7%	50.4%	76.8%	71.2%	59.3%	58.3%	89%	75.3%
O=C(CN1C(=O)NC2NC(=O)NC21)N/N=C/c1ccc(Cl)cc1Cl (stereo not given)	113%	105%	106%	109%	117%	99.6%	101%	93.3%	114%	104%
CCN(CC)CCOc1nc2c3ccc(Cl)cc3nn2c2ccccc12	26.4%	1.82% (active)	35.8%	21.3%	7.71% (active)	44.6%	29%	17.8%	16.1%	44.5%
CCCCCCC(=O)Nc1ncc(Cc2ccc(C)cc2)s1	42.2%	24.2%	58.6%	59.9%	-7.29% (active)	58.1%	34.6%	20.6%	55.2%	31.6%
COc1ccc(Nc2ncccc2NC(=O)c2cn(Cc3cccc(Oc4ccccc4)c3)nn2)cc1OC	84%	28.7%	87.4%	67.9%	86.3%	61.7%	84.2%	95%	92.4%	72.5%
S=c1[nH]c2cc(Cl)ccc2o1	102%	90.7%	102%	89%	104%	105%	99.2%	106%	113%	94.3%
Cc1ncc(C(=O)Nc2ccc(CN3CCN(C)CC3)c(C(F)(F)F)c2)cc1C#Cc1cnc(N)c2ccncc12	-50.5% (active)	-32.5% (active)	-72.9% (active)	-47.9% (active)	-87.7% (active)	-37.5% (active)	-45.4% (active)	-86.6% (active)	-75.2% (active)	-63.7% (active)
C[C@@H]1CC[C@@]2(OC1)O[C@H]1C[C@H]3[C@@H]4CC=C5C[C@@H](O[C@@H]6O[C@H](CO)[C@@H](O[C@@H]7O[C@@H](CO)[C@H](O)[C@H]7O)[C@H](O)[C@H]6O[C@@H]6O[C@@H](C)[C@H](O)[C@@H](O)[C@H]6O)CC[C@]5(C)[C@H]4CC[C@]3(C)[C@H]1[C@@H]2C	-95.2% (active)	-1.01% (active)	-91.6% (active)	-95.3% (active)	-95% (active)	-54.8% (active)	-91.7% (active)	-99.2% (active)	-94% (active)	-92.6% (active)
Cc1[nH]c(C(=O)Nc2cccc(OC3CCNCC3)c2)c(Cl)c1Cl	88%	0.0646% (active)	27.2%	50.7%	40.9%	74.5%	58.7%	71.5%	17.7%	-12.4% (active)
COc1cccc(OC)c1Oc1c(-c2nc3ccccc3s2)c(C)nn1-c1ccccc1	79.4%	61%	81.7%	76.4%	67.9%	77.1%	69.4%	92%	92.4%	72.3%
CN1CCN(Cc2cc(NC(=O)c3cccc(C#Cc4cccc5[nH]nc(N)c45)c3)cc(C(F)(F)F)c2)CC1	33.9%	-42.3% (active)	-54.7% (active)	-31% (active)	-9.77% (active)	40.5%	26.3%	-55.6% (active)	57.8%	-53.1% (active)
Cc1cc2oc(=O)cc(CP(=O)(O)O)c2cc1O	103%	107%	85.8%	97.4%	103%	96.6%	100%	96.8%	94.5%	103%
O=C(CCCCCCCCC(=O)N/N=C\c1cc(Cl)ccc1O)N/N=C\c1cc(Cl)ccc1O	30.5%	23.7%	37.6%	37%	46.7%	28.3%	21.9%	15.6%	23.6%	17.7%
C#CCn1cnc2c(Nc3cccc(NC(=O)CCl)c3)ncnc21	43.6%	13.2%	34.4%	18.4%	54.6%	35.3%	59.7%	45.4%	28.4%	24.4%
C=C(CN1CC=CCC1)[C@@H]1CC[C@]2(CO)CC[C@]3(C)[C@H](CC[C@@H]4[C@@]5(C)CC[C@H](O)C(C)(C)[C@@H]5CC[C@]43C)[C@@H]12	106%	77%	101%	116%	106%	101%	102%	91.1%	111%	96.1%
CCn1c2ccc(O)cc2c2c(C)c3c[n+](C(C)C)ccc3c(C)c21	29.6%	41%	-6.64% (active)	45.4%	53.4%	14%	60.5%	38.7%	37%	36.5%
Cn1cccc1/C=C1\C(=O)Nc2ccccc21	110%	98.9%	94.8%	67.4%	103%	92.3%	100%	99.5%	98%	96.6%
C=C(c1ccc(C(=O)O)cn1)c1cc2c(cc1C)C(C)(C)CCC2(C)C	93.7%	92.3%	76.9%	93.8%	102%	76.5%	83.2%	86.3%	84%	88.5%
CN1CCN(CCCOC(=O)c2c3c(n4ccccc24)C(=O)c2ncccc2C3=O)CC1	-66.5% (active)	-30.4% (active)	-59.7% (active)	20%	-2.1% (active)	5.69% (active)	-5.73% (active)	-13.1% (active)	-34.2% (active)	-86.1% (active)
C=CCn1c(SCC(=O)Nc2ccc(C(=O)/C=C/c3cc(OC)c(OC)c(OC)c3)cc2)nnc1-c1cc(-c2ccc(OC)cc2)nc2ccccc12	96.5%	83.1%	95.3%	76.8%	89.5%	91.4%	106%	90.9%	100%	107%
Clc1nn2c(Cn3cnc4c(NCc5ccccc5)ncnc43)nnc2c2ccccc12	36.7%	42.7%	27.8%	26.6%	39%	41.9%	63.2%	50.7%	39.1%	19.7%
NC(=O)c1ccc(NC(=O)c2oc3ccccc3c2-c2cnn(-c3ccccc3)c2)cc1	7.15% [50 µM] (active)	46% [50 µM]	-7.76% [50 µM] (active)	-68% [50 µM] (active)	-29.1% [50 µM] (active)	27.4% [50 µM]	15.6% [50 µM]	-21.7% [50 µM] (active)	47.3% [50 µM]	-0.698% [50 µM] (active)
COc1ccc(-c2ccc(=O)oc2C#Cc2cc(OC)c(OC)c(OC)c2)cc1O	-4.48% (active)	0.484% (active)	48%	30.4%	-13.2% (active)	20.5%	-20.6% (active)	-28.7% (active)	35.7%	-44.5% (active)
